Test results published in PubChem BioAssay (EPA / NIEHS).
Inconclusive results are not listed. Active and inactive are the calls of the source. Rule for the calls, unless noted: active = hit-call score of the fitted dose curve at least 0.9, where 1 is the maximum; inconclusive = response in the unintended direction; inactive = score below 0.9.

Key:
[1] = target: human Peroxisome Proliferator-activated Receptor delta (PPARd), PPARD (gene 5467) (UniProt Q03181); experiment: ATG_PPARd_TRANS: Attagene TRANS-FACTORIAL HepG2 Assay for human Peroxisome Proliferator-activated Receptor delta (PPARd) (AID 2283002)
Summary of the method: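 HepG2 cells transiently transfected with GAL4-UAS multiplexed reporter units driven by exogenous chimeric NR-GAL4 proteins; 24 h compound exposure. Reporter mRNA measured by RT-PCR, 6-FAM primer extension, HpaI digestion and capillary electrophoresis; gain of signal fitted relative to DMSO.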

[2] = target: human Retinoic Acid Receptor beta (RARb), RARB (gene 5915) (UniProt P10826); experiment: ATG_RARb_TRANS: Attagene TRANS-FACTORIAL HepG2 Assay for human Retinoic Acid Receptor beta (AID 2283004)
Summary of the method: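 HepG2 cells were transiently transfected with GAL4-UAS reporter units that report activity of exogenous chimeric NR-Gal4 proteins, then exposed to compound for 24 h. Reporter mRNA was quantified by RT-PCR with capillary electrophoresis fluorescence, as gain of signal over DMSO.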

[3] = target: Peroxisome proliferator-activated receptor gamma (Homo sapiens) (UniProt P37231); experiment: ATG_PPARg_TRANS: Attagene TRANS-FACTORIAL HepG2 Assay for human Peroxisome Proliferator-activated Receptor-gamma (PPARg) (AID 2283007)
Summary of the method: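 Chimeric NR-Gal4 transactivation is measured in transiently transfected HepG2 cells by reporter mRNA induction at 24 h. Detection uses RT-PCR with fluorescent labelling and capillary electrophoresis; DMSO defines baseline.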

[4] = target: Nuclear receptor subfamily 1 group I member 2 (Homo sapiens) (UniProt O75469); experiment: ATG_PXR_TRANS: Attagene TRANS-FACTORIAL HepG2 Assay for human Pregnane X Receptor (PXR) (AID 2283008)
Summary of the method: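 HepG2 cells transiently transfected with GAL4-UAS reporter units and PXR-Gal4 chimera, exposed 24 h. Reporter mRNA quantified by RT-PCR, fluorescent labelling, HpaI digestion and capillary electrophoresis; gain of signal vs DMSO.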

[5] = read-out: Intercellular Adhesion Molecule 1 (ICAM1), ICAM1 (gene 3383); experiment: BSK_3C_ICAM1: BioMAP Diversity Plus: 3C Assay for Intercellular Adhesion Molecule 1 (ICAM1) Biomarker Activity (AID 2283003; active = hit-call score of the fitted dose curve at least 0.9, where 1 is the maximum; inactive = score below 0.9); conditions: primary human endothelial cells (HUVEC); actives raise or lower the signal
Summary of the method: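 HUVEC primary cells stimulated under 3C conditions; ICAM1 measured by ELISA 24 h after compound dosing. Curves fitted bidirectionally against the DMSO baseline. Overt cytotoxicity checked by SRB staining of parallel cultures.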

[6] = target: human Retinoic Acid Receptor gamma (RARg), RARG (gene 5916) (UniProt P13631); experiment: ATG_RARg_TRANS: Attagene TRANS-FACTORIAL HepG2 Assay for human Retinoic Acid Receptor gamma (RARg) (AID 2283009);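 for AC50: AC50 is for reporter induction above DMSO meaning RARg activation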
Summary of the method: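 HepG2 transiently transfected with GAL4-UAS reporter units and chimeric NR-Gal4 constructs; 24 h compound exposure. Reporter mRNA quantified by RT-PCR, FAM labeling, HpaI digestion and capillary electrophoresis; gain-of-signal versus DMSO.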

[7] = target: human RAR-related Orphan Receptor beta (RORb), RORB (gene 6096) (UniProt Q92753); experiment: ATG_RORb_TRANS: Attagene TRANS-FACTORIAL HepG2 Assay for human RAR-related Orphan Receptor beta (RORb) (AID 2283010)
Summary of the method: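 HepG2 cells transiently transfected with GAL4-UAS reporter units expressing chimeric NR-Gal4 protein; reporter mRNA measured 24 h after dosing by RT-PCR, 6-FAM labelling and capillary electrophoresis. Gain-of-signal fitted relative to DMSO baseline.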

[8] = target: Retinoic acid receptor RXR-alpha (Homo sapiens) (UniProt P19793); experiment: ATG_RXRa_TRANS: Attagene TRANS-FACTORIAL HepG2 Assay for human Retinoid X Receptor alpha (RXRa) (AID 2283012)
Summary of the method: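 HepG2 cells transiently transfected with GAL4-UAS reporter units and chimeric RXRa-Gal4 protein, treated 24 h. Reporter mRNA measured by RT-PCR, fluorescent labelling, HpaI digestion and capillary electrophoresis. Induction fitted against DMSO.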

[9] = target: Retinoic acid receptor alpha (Homo sapiens) (UniProt P10276); experiment: ATG_RARa_TRANS: Attagene TRANS-FACTORIAL HepG2 Assay for human Retinoic Acid Receptor alpha (RARa) (AID 2283005)
Summary of the method: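 HepG2 transiently transfected with multiplex GAL4-UAS reporter units including a human RARa–GAL4 chimera; 24 h compound exposure. Reporter mRNA quantified by RT-PCR, 6-FAM labeling and capillary electrophoresis; gain of signal versus DMSO.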

[10] = target: human RAR-related Orphan Receptor gamma (RORg), RORC (gene 6097) (UniProt P51449); experiment: ATG_RORg_TRANS: Attagene TRANS-FACTORIAL HepG2 Assay for human RAR-related Orphan Receptor gamma (RORg) (AID 2283011)
Summary of the method: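 HepG2 cells transiently transfected with GAL4-UAS reporter units and chimeric RORg-Gal4 construct; after 24 h chemical exposure, reporter mRNA measured by RT-PCR with fluorescent capillary electrophoresis, gain of signal fitted against DMSO.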

Measured: AC50

Nuclear receptor subfamily 1 group I member 2 (Homo sapiens), sequence (O75469 whole entry, looked up, the tested form may be a part): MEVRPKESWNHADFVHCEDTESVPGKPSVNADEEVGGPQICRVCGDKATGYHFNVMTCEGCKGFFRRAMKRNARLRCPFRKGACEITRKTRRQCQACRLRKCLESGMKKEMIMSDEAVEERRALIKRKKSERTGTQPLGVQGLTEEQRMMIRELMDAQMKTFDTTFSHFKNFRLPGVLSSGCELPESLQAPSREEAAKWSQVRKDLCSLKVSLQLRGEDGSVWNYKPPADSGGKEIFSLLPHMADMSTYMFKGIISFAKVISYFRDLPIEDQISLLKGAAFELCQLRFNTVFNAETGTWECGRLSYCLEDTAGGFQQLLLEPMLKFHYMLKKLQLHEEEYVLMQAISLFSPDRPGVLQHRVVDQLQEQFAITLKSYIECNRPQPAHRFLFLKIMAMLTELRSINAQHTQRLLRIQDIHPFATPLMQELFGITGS
human Retinoic Acid Receptor gamma (RARg), RARG (gene 5916), sequence (P13631 whole entry, looked up, the tested form may be a part): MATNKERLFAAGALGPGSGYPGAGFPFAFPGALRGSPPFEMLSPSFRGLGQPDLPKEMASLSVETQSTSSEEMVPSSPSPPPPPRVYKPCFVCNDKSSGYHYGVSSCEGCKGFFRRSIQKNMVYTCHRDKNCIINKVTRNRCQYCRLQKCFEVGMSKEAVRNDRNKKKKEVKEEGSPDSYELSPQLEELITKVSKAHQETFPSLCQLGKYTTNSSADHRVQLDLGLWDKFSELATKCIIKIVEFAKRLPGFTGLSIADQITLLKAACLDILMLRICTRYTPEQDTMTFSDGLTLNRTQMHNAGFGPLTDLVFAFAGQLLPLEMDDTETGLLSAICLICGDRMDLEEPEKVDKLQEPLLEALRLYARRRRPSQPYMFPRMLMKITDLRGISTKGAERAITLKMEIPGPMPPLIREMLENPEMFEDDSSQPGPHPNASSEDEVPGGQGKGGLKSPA
Retinoic acid receptor RXR-alpha (Homo sapiens), sequence (P19793 whole entry, looked up, the tested form may be a part): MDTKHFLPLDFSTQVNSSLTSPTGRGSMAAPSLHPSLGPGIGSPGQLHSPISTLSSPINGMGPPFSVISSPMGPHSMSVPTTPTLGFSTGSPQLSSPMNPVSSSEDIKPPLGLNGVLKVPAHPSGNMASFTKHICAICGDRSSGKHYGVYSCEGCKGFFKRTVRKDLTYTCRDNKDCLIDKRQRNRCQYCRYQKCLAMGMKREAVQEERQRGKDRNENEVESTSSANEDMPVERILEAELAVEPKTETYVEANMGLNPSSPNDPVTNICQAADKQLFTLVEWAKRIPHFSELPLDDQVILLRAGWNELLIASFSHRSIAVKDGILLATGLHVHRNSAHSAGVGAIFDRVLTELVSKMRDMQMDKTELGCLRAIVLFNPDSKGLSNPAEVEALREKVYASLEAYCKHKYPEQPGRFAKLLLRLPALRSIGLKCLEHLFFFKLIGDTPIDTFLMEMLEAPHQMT
human Peroxisome Proliferator-activated Receptor delta (PPARd), PPARD (gene 5467), sequence (Q03181 whole entry, looked up, the tested form may be a part): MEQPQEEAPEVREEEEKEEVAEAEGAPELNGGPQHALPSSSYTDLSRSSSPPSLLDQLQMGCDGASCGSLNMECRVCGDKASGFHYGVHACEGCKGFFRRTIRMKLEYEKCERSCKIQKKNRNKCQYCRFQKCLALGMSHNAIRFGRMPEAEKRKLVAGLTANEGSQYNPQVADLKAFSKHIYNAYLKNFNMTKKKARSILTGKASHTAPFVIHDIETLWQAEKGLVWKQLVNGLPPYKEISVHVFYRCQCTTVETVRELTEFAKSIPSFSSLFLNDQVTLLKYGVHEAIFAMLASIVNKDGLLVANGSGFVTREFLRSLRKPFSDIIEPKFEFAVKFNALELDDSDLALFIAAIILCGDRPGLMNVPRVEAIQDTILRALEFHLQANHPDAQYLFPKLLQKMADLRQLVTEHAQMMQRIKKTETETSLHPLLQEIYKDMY
human RAR-related Orphan Receptor beta (RORb), RORB (gene 6096), sequence (Q92753 whole entry, looked up, the tested form may be a part): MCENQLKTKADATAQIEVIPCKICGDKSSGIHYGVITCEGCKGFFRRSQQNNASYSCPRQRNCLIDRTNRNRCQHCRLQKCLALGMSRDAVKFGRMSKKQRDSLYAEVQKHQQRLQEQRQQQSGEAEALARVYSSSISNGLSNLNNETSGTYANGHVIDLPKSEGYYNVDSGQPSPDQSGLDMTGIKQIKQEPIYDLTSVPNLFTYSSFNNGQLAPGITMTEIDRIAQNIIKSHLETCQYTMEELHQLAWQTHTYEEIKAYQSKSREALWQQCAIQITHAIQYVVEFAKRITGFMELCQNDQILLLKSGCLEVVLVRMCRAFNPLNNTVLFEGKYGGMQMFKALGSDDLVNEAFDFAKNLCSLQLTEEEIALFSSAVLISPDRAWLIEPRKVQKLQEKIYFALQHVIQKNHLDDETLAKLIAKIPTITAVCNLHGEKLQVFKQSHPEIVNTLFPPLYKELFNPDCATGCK
Peroxisome proliferator-activated receptor gamma (Homo sapiens), sequence (P37231 whole entry, looked up, the tested form may be a part): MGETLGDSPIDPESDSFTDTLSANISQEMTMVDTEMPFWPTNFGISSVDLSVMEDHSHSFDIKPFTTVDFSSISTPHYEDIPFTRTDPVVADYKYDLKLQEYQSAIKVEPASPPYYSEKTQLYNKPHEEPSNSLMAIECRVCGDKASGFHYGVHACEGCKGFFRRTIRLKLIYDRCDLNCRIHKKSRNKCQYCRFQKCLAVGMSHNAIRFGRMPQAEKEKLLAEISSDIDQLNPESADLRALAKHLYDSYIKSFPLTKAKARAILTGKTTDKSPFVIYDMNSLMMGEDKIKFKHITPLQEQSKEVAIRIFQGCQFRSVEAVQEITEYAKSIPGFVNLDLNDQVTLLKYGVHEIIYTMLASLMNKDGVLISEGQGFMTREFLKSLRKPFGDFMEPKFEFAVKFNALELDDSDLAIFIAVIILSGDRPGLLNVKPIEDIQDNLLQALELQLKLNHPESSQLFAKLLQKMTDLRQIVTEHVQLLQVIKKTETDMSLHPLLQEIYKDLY
human Retinoic Acid Receptor beta (RARb), RARB (gene 5915), sequence (P10826 whole entry, looked up, the tested form may be a part): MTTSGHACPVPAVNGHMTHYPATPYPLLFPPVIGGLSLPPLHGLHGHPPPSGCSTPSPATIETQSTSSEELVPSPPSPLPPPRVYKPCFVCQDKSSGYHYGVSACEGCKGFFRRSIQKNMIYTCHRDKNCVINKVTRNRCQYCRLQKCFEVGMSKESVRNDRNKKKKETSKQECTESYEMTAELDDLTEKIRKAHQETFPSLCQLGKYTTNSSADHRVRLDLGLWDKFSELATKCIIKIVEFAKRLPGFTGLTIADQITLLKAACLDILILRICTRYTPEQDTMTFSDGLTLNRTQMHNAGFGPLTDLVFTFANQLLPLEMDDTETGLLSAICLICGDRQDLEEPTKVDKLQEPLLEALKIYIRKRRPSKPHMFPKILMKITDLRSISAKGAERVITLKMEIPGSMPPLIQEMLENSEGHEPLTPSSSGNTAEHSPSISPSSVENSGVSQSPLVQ
human RAR-related Orphan Receptor gamma (RORg), RORC (gene 6097), sequence (P51449 whole entry, looked up, the tested form may be a part): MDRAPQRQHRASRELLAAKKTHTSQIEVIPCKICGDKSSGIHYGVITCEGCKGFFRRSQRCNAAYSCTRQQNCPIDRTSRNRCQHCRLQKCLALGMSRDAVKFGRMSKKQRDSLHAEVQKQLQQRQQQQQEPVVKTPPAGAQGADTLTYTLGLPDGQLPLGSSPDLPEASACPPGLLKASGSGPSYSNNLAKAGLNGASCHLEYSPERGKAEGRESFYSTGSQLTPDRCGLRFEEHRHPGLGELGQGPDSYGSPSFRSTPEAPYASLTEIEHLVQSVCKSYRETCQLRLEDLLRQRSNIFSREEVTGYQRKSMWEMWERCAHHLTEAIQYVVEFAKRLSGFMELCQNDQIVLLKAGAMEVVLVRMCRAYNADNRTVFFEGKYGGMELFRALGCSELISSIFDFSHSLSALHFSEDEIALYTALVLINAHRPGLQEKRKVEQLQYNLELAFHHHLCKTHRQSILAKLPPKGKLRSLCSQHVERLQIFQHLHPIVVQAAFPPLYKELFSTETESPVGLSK
Retinoic acid receptor alpha (Homo sapiens), sequence (P10276 whole entry, looked up, the tested form may be a part): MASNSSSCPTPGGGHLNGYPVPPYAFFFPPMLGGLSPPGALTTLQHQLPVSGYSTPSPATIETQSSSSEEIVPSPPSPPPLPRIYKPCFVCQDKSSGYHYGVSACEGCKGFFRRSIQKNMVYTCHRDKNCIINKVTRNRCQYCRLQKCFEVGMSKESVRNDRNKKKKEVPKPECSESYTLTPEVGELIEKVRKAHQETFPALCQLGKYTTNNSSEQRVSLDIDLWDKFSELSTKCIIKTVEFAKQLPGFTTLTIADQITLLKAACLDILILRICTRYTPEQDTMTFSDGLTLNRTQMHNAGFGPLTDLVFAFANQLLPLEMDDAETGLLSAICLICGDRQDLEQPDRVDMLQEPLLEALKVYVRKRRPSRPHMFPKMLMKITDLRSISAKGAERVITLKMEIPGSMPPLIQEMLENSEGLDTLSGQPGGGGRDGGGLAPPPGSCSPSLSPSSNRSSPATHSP

CCN(CC#N)c1cccc(C)c1
inactive: [1] | [2] | [3] | [4]

c1ccc2c(c1)ccc1ncccc12
active: [3] 67.1 µM | [6] 33.2 µM
not listed: [9] | [10]
inactive: all other assays above

CCCCCCCCCCCCCCCC[n+]1ccccc1
inactive: [1] | [2] | [3] | [4] | [6]

C(=CC=Nc1ccccc1)C=CNc1ccccc1
inactive: [1] | [2] | [3] | [4] | [6] | [8]

CC(C)C(=O)C(C)C
inactive: [1] | [5]
active: [3] 6.38 µM

O=C(Nc1ccccc1)c1ccccc1O
active: [3] 55.9 µM
inactive: [1] | [9] | [4] | [6] | [8]

C=C1[C@H]2CC[C@@H]3[C@H]2C(C)(C)CCC[C@]13C
inactive: [1] | [2] | [3] | [6] | [8]

O=C(Nc1cccc(C(F)(F)F)c1)c1cc(Br)cc(Br)c1O
active: [3] 2.57 µM | [4] 1.07 µM
inactive: [1] | [9] | [6] | [7] | [8]

COC(=O)c1sccc1S(N)(=O)=O
inactive: [1] | [9] | [3] | [4] | [6] | [7]

CC=CCO
inactive: [1] | [2] | [4] | [6] | [10] | [8]

O=C(O)Cc1c(Cl)ccc(Cl)c1Cl
inactive: [1] | [2] | [6] | [8]
active: [3] 52.1 µM

CC(=O)[C@@]1(O)CC[C@H]2[C@@H]3C[C@H](C)C4=CC(=O)C=C[C@]4(C)[C@@]3(F)[C@@H](O)C[C@@]21C
inactive: [1] | [9] | [4] | [8]

CCCCCCCCCCCCCCCCCC#N
not listed: [2] | [5]
inactive: all other assays above

O=C1CCCCCCCCCCCCCCCO1
active: [1] 143 µM | [3] 100 µM
inactive: [9] | [4] | [7] | [8]

Cc1cc(C)c(C)cc1C
inactive: [1] | [3]

CCCCCC(C)O (centres undefined)
inactive: [1] | [2] | [3] | [7] | [8]

C[Si](C)(C)O[Si](O)(O)O
inactive: [1] | [2] | [6] | [10] | [8]

C=CC(=O)OCCOC(=O)C=C
inactive: [1] | [2] | [4] | [6] | [10] | [8]

CCOC(=O)[C@H](C)O
inactive: [1] | [9] | [4] | [6] | [10] | [8]

CC(=O)OC(C)C
not listed: [2] | [5] | [7]
inactive: all other assays above

CCOC(=O)NNc1nncc2ccccc12
inactive: [1] | [2] | [4] | [6] | [8]

c1cc(C(c2ccc(OCC3CO3)cc2)C(c2ccc(OCC3CO3)cc2)c2ccc(OCC3CO3)cc2)ccc1OCC1CO1 (centres undefined)
inactive: [1] | [9] | [3] | [4]

Nc1ccc(N=Nc2ccccc2)c(N)n1
active: [3] 59.4 µM
inactive: [1] | [9] | [4] | [6] | [8]

Nc1ncn([C@@H]2O[C@H](CO)[C@@H](O)[C@H]2O)c(=O)n1
inactive: [1] | [9] | [3] | [6] | [8]

[Cl][In]([Cl])[Cl]
inactive: [1] | [9] | [4] | [6] | [7] | [10]

NCCCN1CCN(CCCN)CC1
inactive: [1] | [9] | [4] | [6] | [7]

NC(=O)C1CO1 (centres undefined)
inactive: [1] | [2] | [8]

CC(=O)OC1C2(C)CCC(C2)C1(C)C (centres undefined)
inactive: [1] | [3] | [4]

COC=O
inactive: [1] | [2] | [4] | [6] | [8]

CC(C)(C)C1CCCCC1=O (centres undefined)
inactive: [1] | [2] | [4] | [6] | [7] | [8]

O=C(Oc1ccccc1)c1ccc2ccccc2c1O
active: [3] 15.9 µM | [4] 16.9 µM
inactive: [1]

O=c1[nH]c(=O)c2[nH]c(=O)[nH]c2[nH]1
inactive: [1] | [2] | [7] | [10]

CC(=O)[C@H]1[C@H](C#N)C[C@H]2[C@@H]3CC=C4C[C@@H](O)CC[C@]4(C)[C@H]3CC[C@@]21C
inactive: [1] | [2] | [4] | [7] | [10]

Cc1ccc(C2OC[C@@H]3OC(c4ccc(C)cc4)O[C@H]([C@H](O)CO)[C@@H]3O2)cc1 (some centres undefined)
inactive: [1] | [9] | [3] | [4] | [7]

O=CC1CC1
inactive: [1] | [9] | [6]

CCC(CC)C(=O)O
inactive: [1] | [2] | [7] | [8]

O=C(c1ccccc1)c1ccc(O)c(O)c1O
inactive: [1] | [9] | [7] | [8]
active: [3] 47 µM | [4] 24 µM

O=C(O)CCCC[C@@H]1SC[C@@H]2NC(=O)N[C@@H]21
inactive: [1] | [9] | [3] | [4] | [7] | [8]
